{"source": "PubChem BioAssay (NCI)", "note": "This is part of a sample that, as a whole, favours compounds with a hit. Of some 83,000 tested, about 20% had one in any assay.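 A percent growth of 40 corresponds to 60% growth inhibition; 0 means no net growth; -100 means all cells died. Active threshold: below 10.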 Values without a mark were called inactive. Calls of active or inactive are those of the source.", "data": [{"tested_on": "NCI-H23 lung", "assay": "NCI-60 one-dose screen, 48 h (100 = growth as untreated, 0 = no growth, -100 = all killed)", "conditions": "10 µM unless noted", "values": [{"compound": "CN1CCN(Cc2ccc(NC(=O)c3cncc(C#Cc4cnc5ccc(NCCCO)nn45)c3)cc2C(F)(F)F)CC1", "growth": "-52% (active)"}, {"compound": "COC(=O)c1[nH]nc2c1C1(C(=O)N(C)c3ccccc31)C(C#N)=C(N)O2", "note": "(stereo not given)", "growth": "93.4%"}, {"compound": "O=C(Cn1cc(-c2ccccc2)nn1)Nc1nc(-c2ccc(Cl)cc2)cs1", "growth": "97.7%"}, {"compound": "COc1cc(OC)c(S(N)(=O)=O)cc1C(C)=O", "growth": "106%"}, {"compound": "COc1ccccc1N1CCN(C2=CC(=O)C(C)=C(C)C2=O)CC1", "growth": "99.5%"}, {"compound": "NC(N)=Nc1ccc(Oc2cccc(Nc3ccc(Br)c(C(F)(F)F)c3)c2)cn1", "growth": "-61% (active)"}, {"compound": "Cn1ccnc1C(=O)/C=C/c1ccc(CNC(=O)c2ccc(F)cc2)cc1", "growth": "5.81% (active)"}, {"compound": "Cc1c(Cl)cccc1S(=O)(=O)Nc1ccc2c(c1)C(=O)N(C1CCC(=O)NC1=O)C2=O", "note": "(stereo not given)", "growth": "102%"}, {"compound": "NS(=O)(=O)c1ccc(-n2cc(-c3cccc(NC(=O)c4ccc(N5CCOCC5)c(C(F)(F)F)c4)c3)nn2)cc1", "growth": "26.3%"}, {"compound": "CCc1cccc2c3c(sc12)C(c1ccc(OC)cc1)C(C#N)=C(/N=C/c1ccc(Cl)cc1)O3", "note": "(stereo not given)", "growth": "19.9%"}, {"compound": "Nc1ncc(-c2ccc3ncnc(N4CCc5cc(F)c(F)cc54)c3c2)cn1", "growth": "38.3%"}, {"compound": "COc1c(N2CC3CCCNC3C2)c(F)cc2c(=O)c(C(=O)N/N=C/c3ccc(Br)cc3)cn(C3CC3)c12", "note": "(stereo not given)", "growth": "88.3%"}, {"compound": "O=C(NNc1nc2cc(F)c(F)cc2n2c(CN3CC4CNCC4C3)ccc12)c1ncccn1", "note": "(stereo not given)", "growth": "26%"}, {"compound": "COc1ccc(/C=C(\\C#N)C(=O)N2c3ccccc3Sc3ccc(SC)cc32)cc1F", "growth": "91.4%"}, {"compound": "Cc1ccc(NC(=O)CNc2cc(C(N)=O)cc(F)c2C)c(Cl)c1", "growth": "86.9%"}, {"compound": "CNC(=O)c1cc(Oc2ccc3nc(NC(=O)c4cccc(OC(F)(F)F)c4)sc3c2)ccn1", "growth": "82.8%"}, {"compound": "O=C1CCCC2=C1C(c1c[nH]c3ccc(Br)cc13)Cc1cc(Br)ccc1N2", "note": "(stereo not given)", "growth": "45.8%"}, {"compound": "COc1cc2oc(-c3cccc(C(=O)N[C@@H](CC(C)C)C(=O)OC(C)(C)C)c3)cc(=O)c2c(OC)c1OC", "growth": "60.6%"}, {"compound": "NC(N)=Nc1ccc(Nc2cccc(Nc3ccc(Cl)c(C(F)(F)F)c3)c2)cn1", "growth": "41.7%"}, {"compound": "CC(=O)c1nnn(-c2c(C(=O)n3nc(C)cc3C)sc(=S)n2-c2ccccc2)c1C", "growth": "106%"}, {"compound": "CS(=O)(=O)Nc1cc(-c2ccc3ncc(C#N)c(N[C@H](CO)c4ccccc4)c3c2)cnc1Cl", "growth": "45.2%"}, {"compound": "COc1ccc(C(=O)CSc2nc3c(c(Nc4ccc(S(N)(=O)=O)cc4)n2)CCCC3)cc1", "growth": "88.1%"}, {"compound": "CCn1c(SCC(=O)Nc2cccc(C(=O)/C=C/c3ccc(Br)cc3)c2)nc2ccccc2c1=O", "growth": "82.9%"}, {"compound": "N#Cc1c(Nc2ccccc2)nn2c(-c3ccc([N+](=O)[O-])cc3)ccnc12", "growth": "100%"}, {"compound": "O=C(CCn1c[n+](CC(=O)c2ccc(-c3ccccc3)cc2)c2ccccc21)Nc1cccc2cccnc12", "growth": "60.2%"}, {"compound": "COc1ccc(OC)c(-c2nc(SCC(=O)c3ccc(Br)cc3)nc(Nc3ccc(S(N)(=O)=O)cc3)c2C#N)c1", "growth": "58.4%"}, {"compound": "FC(F)(F)c1cc(Nc2cccc(Oc3ccc(NC4=NCCN4)nc3)c2)ccc1Cl", "growth": "19.5%"}, {"compound": "CCO/C=N/C1=C(C#N)C(c2ccc(OC)cc2)c2sc3c(CC)cccc3c2O1", "note": "(stereo not given)", "growth": "32.2%"}, {"compound": "COc1ccc2c(c1)c(CC(=O)[Se]CCC#N)c(C)n2C(=O)c1ccc(Cl)cc1", "growth": "3.36% (active)"}, {"compound": "CN(C)CCN(C)c1ccc2ncc(C#Cc3cncc(C(=O)Nc4ccc(CN5CCN(C)CC5)c(C(F)(F)F)c4)c3)n2n1", "growth": "-66.4% (active)"}, {"compound": "NC(=O)c1c(NC(=O)c2ccccc2C(F)(F)F)sc2c1CCC(=O)C2", "growth": "4.77% (active)"}, {"compound": "NC(N)=Nc1ccc(Oc2cccc(NC(N)=Nc3ccc(I)cc3F)c2)cc1", "growth": "77.4%"}, {"compound": "COc1ccc(CCOc2cc3c(cc2OC)CCN(C(=O)NCc2cocn2)C3c2ccc(C)cc2C)cc1", "note": "(stereo not given)", "growth": "11.4%"}, {"compound": "CC(C)(C)c1ccc(C(=O)Nc2nc3ccc(O)cc3s2)cc1", "growth": "54.8%"}, {"compound": "CC1(C)CC[C@]2(C(=O)N3CCOCC3)CC[C@]3(C)C(=CC[C@@H]4[C@@]5(C)C/C(=C/c6ccccn6)C(=O)C(C)(C)[C@@H]5CC[C@]43C)[C@@H]2C1", "growth": "60.2%"}]}]}
